# Screening data: PubChem, National Center for Advancing Translational Sciences (NCATS)
# Rows were chosen to be rich in hits. Some 11% of all compounds tested hit in one or more screens of this group.
# Pf growth 48h = inhibits P. falciparum growth in the first generation, 48 h. P. falciparum luciferase growth in erythrocytes, 48 h. Potency, µM (top dose mostly 28.7 µM), inactives show at the top dose activity change, negative = inhibition, actives largely listed as inhibitors. 310,000 compounds, 5.9% hits. AID 504832
#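 In quantitative HTS format, infected erythrocytes bearing luciferase-reporter parasites were treated for a single generation at 37 C. Luminescence after adding detection reagent served as the growth measure.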
# AmpC inh no detg = AmpC beta-lactamase inhibition without detergent; P00811; AmpC nitrocefin hydrolysis, absorbance 480 nm, 0.0001% Triton; Potency, µM (series often up to 57.1 µM), without a hit: at the top dose activity change, negative = inhibition, usual class: inhibitors; 330,000 compounds, 0.52% hits;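 also: plate controls were no compound for no effect and no enzyme for full effect; nearly all actives have a fitted effect of over 20% in size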
# Target sequence (P00811 whole entry, looked up): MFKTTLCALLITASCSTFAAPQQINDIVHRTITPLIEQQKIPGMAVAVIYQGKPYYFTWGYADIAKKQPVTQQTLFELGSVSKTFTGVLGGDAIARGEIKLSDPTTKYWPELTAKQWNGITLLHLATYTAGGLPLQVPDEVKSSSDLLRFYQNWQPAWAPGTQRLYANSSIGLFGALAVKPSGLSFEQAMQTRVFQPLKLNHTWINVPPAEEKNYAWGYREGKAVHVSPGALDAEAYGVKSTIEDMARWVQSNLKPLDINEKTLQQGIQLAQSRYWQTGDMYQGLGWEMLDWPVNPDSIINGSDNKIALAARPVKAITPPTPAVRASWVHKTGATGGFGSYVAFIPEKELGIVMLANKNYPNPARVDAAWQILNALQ
#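 20 mM phosphate pH 7.0 + 0.01% (detergent screen) or 0.0001% Triton X-100; 5.3 nM AmpC reagent; cpd preinc 15 min RT; nitrocefin (800 uM stock) to start; A480 q20 s × 4 min; Activity was normalised to no-enzyme and no-compound control wells.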
# Pf growth 96h = P. falciparum growth inhibition at 96 hour, primary screen for plastid delayed-death inhibitors; P. falciparum luciferase reporter growth, 96 h; Potency, µM (top dose mostly 28.7 µM), inactives show top-dose activity change, negative = inhibition, actives largely listed as inhibitors; 320,000 compounds, 6.9% hits; AID 504834
#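 Luminescence readout: decreased luciferase signal marks inhibited growth of reporter-expressing P. falciparum in infected red cells (2% hematocrit, 0.05% parasitemia final), exposed to compound two generations (96 h, 37 C, 5% CO2).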
# HCV inh = inhibitors of hepatitis C virus infection; Huh7.5.1 HCVcc-Cre infection, luciferase reporter, 44 h; Potency, µM (series often up to 41.8 µM), for the others: at the highest dose activity change, negative = inhibition, most hits filed as inhibitors; 340,000 compounds, 3.4% hits; AID 651820
#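 After 44 h co-culture of compound, cells and HCVcc-Cre (~0.5 moi), substrate is added for 15 min at room temperature and luciferase measured over 15 sec. Cells were seeded at 1,000/well and pre-cultured 4 h.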
# AMA1 RON2 block = inhibitors of Plasmodium falciparum AMA1-RON2 interaction; AlphaScreen AMA1-biotinylated RON2 peptide binding; 360,000 compounds, 0.2% hits; AID 720542; Potency, µM (series often up to 58.2 µM), for the others: at the top dose activity change, negative = inhibition, actives largely listed as inhibitors;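 also: 0% = vehicle wells and -100% = peptide control; nearly all actives have a fitted effect of over 45% in size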
#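 AMA1 (3D7) with his tag at 25 nM final met compounds first, then biotinylated RON2 peptide at 25 nM; detection used donor plus acceptor beads, 10 µg/mL apiece, read by AlphaScreen after 30 min at room temperature.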
# AmpC inh detg = AmpC beta-lactamase inhibition with detergent present | P00811 | AmpC hydrolysis of nitrocefin, absorbance 480 nm, 0.01% Triton | Potency, µM (doses to about 114 µM), for inactives: top-dose activity change, negative = inhibition, hits mostly inhibitors | 370,000 compounds, 0.041% hits | AID 485294;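 also: 0% = no-compound wells and -100% = no-enzyme wells; nearly all actives have a fitted effect of over 25% in size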
#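 AmpC (5.3 nM in the dispensed reagent) in 20 mM phosphate pH 7.0 with 0.01% (detergent screen) or 0.0001% Triton X-100 was preincubated with compounds for 15 min at room temperature. Nitrocefin was then added from an 800 uM solution, and hydrolysis was followed at 480 nm.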
# The depositor's hits bear a star; ? = inconclusive; nt = no result given; [ ] = dose if it differs, or a comment. Calls follow the shape of the dose curve; as a rule, active = well fitted curve in the direction sought with a large enough effect; inconclusive = small, poorly fitted or top-dose-only effect, or another doubt; inactive = no such curve, though single readings can be large; an effect the other way counts as inactive or inconclusive. Unless noted, % is scaled to controls: 0 for no effect and ±100 for the full control effect; potency is read from the fitted curve at half-maximal effect.
SMILES,Pf growth 48h,AmpC inh no detg,Pf growth 96h,HCV inh,AMA1 RON2 block,AmpC inh detg
CCC(=O)O[C@]1(C(=O)CCl)[C@@H](C)CC2C3C[C@H](F)C4=CC(=O)C=CC4(C)[C@@]3(F)C(O)CC21C (stereo partly drawn),1.9µM*,nt,-12.6%,nt,nt,nt
Cc1ccc(S(=O)(=O)N2CCOCC2)cc1NC(=O)CSc1ccc(Cl)cc1,?,-11.3%,-1.3%,-13.0%,6.1%,-4.7%
COc1cccc(CNS(=O)(=O)c2cnc(N)nc2)c1,nt,nt,nt,nt,nt,2.3%
Cc1c(CCO)sc[n+]1CC(=O)OCCC12CC3CC(CC(C3)C1)C2,5.22µM*,30.7%,1.04µM*,-7.5%,-3.0%,-11.2%
COC(=O)c1[nH]c2cc(OC)ccc2c1NC(=O)c1ccc2c(c1)OCO2,?,-25.8%,?,2.51µM*,-21.3%,2.6%
CCC[C@@H](CN[C@@H](CNC)C(C)C)NCCCCc1ccccc1,?,27.5%,11.7µM*,?,94.9%,-12.9%
O=C(/C=C/c1c(F)cccc1Cl)Nc1ccc(S(=O)(=O)Nc2ncccn2)cc1,-5.2%,-10.8%,13.1µM*,0.2%,-11.8%,2.8%
Clc1ccc(/C(Cc2nc3ccccc3[nH]2)=N\Nc2ccccc2)cc1,?,-1.0%,?,11.2µM*,76.3%,10.6%
NC(=O)c1ccccc1N/C=C/C(=O)c1cccs1,127.8%,-13.9%,39.8%,7.0%,0.3%,0.5%
ClCCN1CCN(c2ccnc3cc(Cl)ccc23)CC1,0.828µM*,3.1%,0.828µM*,-13.9%,-29.1%,-15.1%
CCN1CCN(C(=O)c2ccccc2N(Cc2ccccc2)S(=O)(=O)c2ccc(C)cc2)CC1,nt,142.9%,14.7µM*,?,-0.5%,-10.3%
O=C(O)COc1ccc(/C=C2\SC(=Nc3ccccc3)N(c3ccccc3)C2=O)cc1,0.4%,-22.9%,-10.0%,3.8%,-5.5%,3.8%
CC(C)c1nn2c(=O)cc(COC(=O)c3cccc(NC(=O)COc4ccc(F)cc4)c3)nc2s1,nt,nt,nt,nt,nt,2.8%
Cc1ccc([N+](=O)[O-])cc1-c1[nH]c(-c2ccc(O)c(O)c2)nc1-c1ccccc1,nt,-38.0%,19.8%,?,-0.5%,0.5%
O=C(N/N=C/c1cc(Br)cc(Br)c1O)c1ccncc1,9.28µM*,-24.1%,15.7%,?,-87.0%,2.1%
CCCc1cc(=O)oc2c(C)c(OCC(=O)Nc3cccnc3)ccc12,3.29µM*,-2.3%,2.33µM*,?,-10.5%,-3.9%
Cc1ccccc1NC1=NC(=S)N(c2ccccc2)C12CCCCC2,?,-13.3%,10.4µM*,-10.5%,-20.3%,?
CCCN1CCN(c2nnc(-n3cccc3C(=O)Nc3cc(Cl)ccc3C)s2)CC1,nt,nt,nt,nt,nt,4.3%
O=C1C(Cl)=C(NCCCN2CCOCC2)C(=O)c2ccccc21,nt,nt,nt,10µM*,-6.5%,nt
O=C(Nc1cccc(-c2nc3ncccc3o2)c1)c1sc2cc(Cl)ccc2c1Cl,45.4%,-23.2%,78.2%,8.91µM*,-7.3%,-3.2%
O=C(O)c1ccc2c(c1)C(=O)N([C@@H](C(=O)O)C(c1ccccc1)c1ccccc1)C2=O,4.1%,-16.4%,9.3%,nt,nt,6.9%
COc1c(C)cc(C(=O)C2CCCN(S(=O)(=O)N(C)C)C2)cc1C (stereo not drawn),-14.6%,43.4%,2.94µM*,8.1%,7.7%,?
CCOC(=O)N1CCN(C(=O)CN(Cc2ccccc2)S(C)(=O)=O)CC1,-5.9%,?,244.4%,12.1%,0.0%,4.8%
CCc1ccc(C(=O)c2cn(CC(=O)NCCc3ccc(OC)c(OC)c3)c3nc(C)ccc3c2=O)cc1,nt,nt,nt,nt,nt,0.4%
Cc1ccc2nc(-c3ccc(NC(=S)NCC(C)(C)CN(C)C)cc3)sc2c1,nt,nt,nt,2.24µM*,-3.0%,nt
SMILES,Pf growth 48h,AmpC inh no detg,Pf growth 96h,HCV inh,AMA1 RON2 block,AmpC inh detg
COc1cc2c(cc1NC(=S)Nc1cccc3ccccc13)oc1ccccc12,-28.3%,-26.9%,nt,2.51µM*,-18.5%,-10.8%
COc1cccc(C(=O)Nc2ccccc2NC(=O)c2cccc(OC)c2)c1,29.0%,-35.4%,14.7µM*,-2.9%,-9.4%,-14.2%
O=C(Nc1ccccc1)c1ccc(S(=O)(=O)NCc2cccnc2)cc1,-12.6%,-6.6%,16.1%,8.91µM*,-8.3%,?
COc1ccc(NC(=O)Cn2c(=O)n(CCCCCC(=O)NCc3ccc4c(c3)OCO4)c(=O)c3sccc32)cc1Cl,nt,nt,nt,nt,nt,23.5%
CCC(C)(C)n1nnnc1C(c1ccc(C)cc1)N1CCSCC1 (stereo not drawn),-24.4%,20.1%,?,-8.4%,-8.7%,-16.8%
COc1cc2c(cc1OC)C(COc1cccc(C(F)(F)F)c1)N(C(=O)c1ccc(S(=O)(=O)N3CCCC3)cc1)CC2 (stereo not drawn),nt,nt,nt,nt,nt,6.1%
CCn1c(SC(C)C(=O)NCC2CCCO2)nc2scc(-c3ccccc3)c2c1=O (stereo not drawn),7.38µM*,144.0%,2.94µM*,?,-9.7%,?
N#CC1=C(N)S[C@H](C(=O)C23CC4CC(CC(C4)C2)C3)[C@H]1c1ccncc1,10.4µM*,-6.9%,4.65µM*,3.5%,4.5%,?
COc1ccccc1CNC(=O)C1CCN(S(=O)(=O)c2ccc3c(c2)NC(=O)CO3)CC1,-11.8%,3.2%,10.4µM*,5.9%,0.7%,-5.4%
CCn1cc(C(=O)Nc2ccccc2)c(=O)c2ccc(C)nc21,-8.3%,-4.7%,-6.4%,nt,nt,-2.7%
NC(=O)c1ccc(NC(=O)CN2CCN(c3ccccc3)CC2)cc1,2.7%,-15.6%,?,8.8%,9.9%,-9.6%
COc1ccc(-c2nc3scc(CCNS(=O)(=O)c4ccc(F)c(C(F)(F)F)c4)n3n2)cc1OC,nt,nt,nt,nt,nt,-10.5%
COc1cc2c(cc1NC(=O)Cc1ccc(C)cc1)oc1ccccc12,69.8%,-12.3%,-29.3%,10µM*,3.5%,-7.2%
CCOC(=O)N1CCC(NC(=O)c2ccc3snnc3c2)CC1,-2.2%,44.7µM*,20.2%,10.0%,25.8%,?
CC(=O)Oc1ccc2c(c1)CCC1C2CCC2(C)C(OC(C)=O)CCC12 (stereo not drawn),nt,nt,nt,-13.1%,5.4%,nt
COc1ccc2nc(NC(=O)c3cccc(OCc4c(C)noc4C)c3)sc2c1,-59.0%,-7.7%,-95.3%,0.355µM*,44.1%,-2.5%
O=C(Cn1cc(S(=O)(=O)N2CCCC2)c(S(=O)(=O)N2CCCC2)c1)Nc1ccccc1,nt,nt,nt,nt,nt,3.8%
Cc1nc2cc(-c3cccc(F)c3)nn2c(C)c1CCC(=O)NC(C)CCc1ccco1 (stereo not drawn),nt,151.9%,10.4µM*,-22.5%,1.1%,-21.3%
COC(=O)CNC(=O)C1CCN(S(=O)(=O)c2cccc3nsnc23)CC1,16.6%,-11.6%,13.1µM*,?,15.6%,-7.9%
